The list is not random: actives were taken first. Their share in the collection is about 0.97%.
GASC-1 inh: inhibitors of GASC-1 histone demethylase, primary screen, biochemical, fluorescence, DELFIA europium; Lysine-specific demethylase 4C (Homo sapiens), Q9H3R0; GST-JMJD2C(1-420) H3K9me3 demethylation; inhibition, % at 2.35 µM; actives 0.069% (n = 330,000); AID 2099, 2009;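 active means more than half of a compound's replicate wells show inhibition beyond 50%, single wells judged on their own value; inconclusive means some, but no more than half, of replicates pass 50% inhibition; inactive means no replicate passes 50% inhibition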;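 further: signal counts dimethyl H3K9 product captured on neutravidin plate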
Target sequence (Q9H3R0 1-420 limits assumed): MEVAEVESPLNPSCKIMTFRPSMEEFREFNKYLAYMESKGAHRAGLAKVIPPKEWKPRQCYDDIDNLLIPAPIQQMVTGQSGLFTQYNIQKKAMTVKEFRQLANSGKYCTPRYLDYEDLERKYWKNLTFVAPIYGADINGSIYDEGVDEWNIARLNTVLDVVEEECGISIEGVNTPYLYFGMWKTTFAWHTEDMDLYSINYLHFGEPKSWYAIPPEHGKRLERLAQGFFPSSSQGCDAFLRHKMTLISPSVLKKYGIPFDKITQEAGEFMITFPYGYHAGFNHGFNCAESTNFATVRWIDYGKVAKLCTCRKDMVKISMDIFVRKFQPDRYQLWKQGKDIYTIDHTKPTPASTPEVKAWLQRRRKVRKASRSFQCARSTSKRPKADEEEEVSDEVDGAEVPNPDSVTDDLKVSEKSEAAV
LAP4-GFP MLPCN: modulators of LAP4-GFP expression in yeast, primary screen, S. cerevisiae, multiplex flow cytometry, MLPCN library. 3 h; median GFP as percent of DMSO wells. actives 0.34% (n = 320,000). AID 2023, 2009. GFP response vs DMSO, % at 10 µM;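 active means GFP response vs DMSO above a set limit, about the screen mean plus 3 SD, cut at about 150% in these data; inconclusive means under 70 cell events counted for the yeast strain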
RPL19A TOR yeast: RPL19A-GFP expression modulators in yeast, primary screen, cell-based, S. cerevisiae, multiplex flow cytometry, MLPCN; actives 0.3% (n = 330,000); AID 2025, 2009; S. cerevisiae RPL19A-GFP strain, 3 h; hits give low values; percent response vs DMSO, % at 10 µM;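 active means percent response vs DMSO below 50%; inconclusive means fewer than 70 events counted for the yeast strain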;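 further: median channel GFP fluorescence of the barcoded RPL19A-GFP strain; lower means less RPL19A-GFP as with rapamycin TOR inhibition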
AGP1-GFP MLPCN: modulators of AGP1-GFP expression in yeast TOR pathway, primary screen, cell-based, multiplex flow cytometry, S. cerevisiae, MLPCN library; actives 0.02% (n = 320,000); 3 h; GFP as percent of DMSO wells; GFP response vs DMSO, % at 10 µM; AID 2066, 2009;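 active means GFP response relative to DMSO above a set limit, near screen average plus 3 SD, cut at about 150% in these data; inconclusive means fewer than 70 cells counted for the yeast strain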;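 further: median GFP channel fluorescence of the gated AGP1 strain per well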
CIT2 TOR yeast: modulators of CIT2-GFP expression in yeast, primary screen, S. cerevisiae, GFP fusion, multiplex flow cytometry, MLPCN library; S. cerevisiae CIT2-GFP strain, 3 h; 100 means same as DMSO wells; GFP response vs DMSO, % at 10 µM; actives 0.065% (n = 320,000);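 active means GFP response relative to DMSO above a set limit, near the screen mean plus 3 SD, cut at about 150% in these data; inconclusive means Fewer than 70 cells measured for a yeast strain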;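 further: ratio of well median GFP fluorescence to mean of DMSO wells on the plate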
MEP2-GFP yeast: modulators of MEP2-GFP levels in yeast, primary screen, S. cerevisiae, multiplex flow cytometry, MLPCN library | AID 2016, 2009 | actives 0.51% (n = 330,000) | GFP response vs DMSO, % at 10 µM | S. cerevisiae MEP2-GFP strain, 3 h; 100% = DMSO control level;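 active means GFP response versus DMSO above a set limit, roughly screen mean plus 3 SD, cut at about 180% in these data; inconclusive means fewer than 70 cells counted for a yeast strain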;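 further: median GFP fluorescence of the barcode-gated MEP2-GFP cells per well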
A number is an active result; . = inactive; ? = inconclusive; / = no result given; [ ] = remark or other dose.

SMILES	GASC-1 inh	LAP4-GFP MLPCN	RPL19A TOR yeast	AGP1-GFP MLPCN	CIT2 TOR yeast	MEP2-GFP yeast
Nc1nc(=S)c2ncn(C3CCCC3)c2[nH]1	.	.	.	.	.	.
O=C(CSc1nnc(COc2ccc(Cl)cc2)o1)NC1CC2CCC1C2 (centres undefined)	.	.	.	.	?	253[may fluoresce violet]
CCOC(=O)CC1C(=O)NCCN1S(=O)(=O)c1ccc(F)cc1 (centres undefined)	.	.	.	.	.	.
CCn1nc(C)c(CN2CCCC(CO)(Cc3cccc(Cl)c3)C2)c1C (centres undefined)	.	.	.	.	.	.
CSc1ncccc1C(=O)Nc1ccccc1N1CCOCC1	.	.	.	.	.	.
COCCNC(=O)c1ccc(Cl)c(Cl)c1	.	215	.	.	183	286
Cc1cccc(C)c1N/C=C/c1onc(C)c1[N+](=O)[O-]	.	.	.	.	.	.
O=Cc1cn(-c2ccccc2)nc1-c1ccccc1	.	.	.	.	.	.
CN(C(=O)CSc1nc(O)cc(=O)n1C1CCCC1)c1ccccc1	.	.	.	.	?	270[may fluoresce violet]
CCCOCc1ccc(O)c2ncccc12	.	.	.	.	.	.
CC(C)(C)c1cc(C2=CSC3=NCCN23)cc(C(C)(C)C)c1O	.	.	.	.	.	.
O=C(C[C@H]1C/C=C\CCC(=O)O[C@@H](c2ccccc2)CNC1=O)NCCO	/	.	.	.	.	.
COc1cccc(C(=O)NN2CC(O)=C(c3nc4ccccc4s3)C2=N)c1	.	.	.	.	.	.
O=C(CSc1ncnc2c1oc1ccccc12)Nc1cccc(Cl)c1	.	.	.	?	?	223[may fluoresce violet]
COC(=O)C(NC(=O)c1ccccc1)=C1C=C(C)OC(C)=C1	.	.	.	/	?	209[may fluoresce violet]
COc1ccc(S(=O)(=O)N(C)C[C@H]2Oc3c(NC(=O)CCC(F)(F)F)cccc3C(=O)N([C@H](C)CO)C[C@@H]2C)cc1	.	.	.	.	.	.
COc1ccccc1OCCCCCc1c(C)n[nH]c1C	.	.	.	.	.	.
Cc1cc(C)n2nc(CNS(=O)(=O)c3ccc([N+](=O)[O-])cc3)nc2n1	.	.	29[may fluoresce violet]	?	?	.
O=C(CNCC(=O)Nc1ccc(F)c(F)c1F)Nc1ccc(F)c(F)c1F	.	.	.	.	.	.
C[C@H](C(=O)CC(=O)OC(C)(C)C)[C@H](O)c1ccccc1	.	.	.	.	.	.
Cc1ccc(F)cc1NC(=O)COC(=O)C1CCN(c2ccc(C(F)(F)F)cn2)CC1	.	.	.	.	.	.
CC(C)C(=O)Nc1cccc(C(=O)Nc2cc([N+](=O)[O-])ccc2Cl)c1	.	.	.	.	.	.
O=C(NCCc1ccccc1)c1ccc(CS(=O)(=O)c2ccc(Br)cc2)o1	.	.	20[may fluoresce violet]	?	?	.
Cc1ccc(C(=O)N2CCN(c3ccccc3F)CC2)cc1NC1=NC2CS(=O)(=O)CC2S1 (centres undefined)	.	.	40.4[may fluoresce violet]	?	?	256.5[may fluoresce violet]
CCCCCN(C(=O)CCC(=O)OCC(=O)N1CCCC(C)C1)c1c(N)n(CCCC)c(=O)[nH]c1=O (centres undefined)	.	.	.	.	.	.
SMILES	GASC-1 inh	LAP4-GFP MLPCN	RPL19A TOR yeast	AGP1-GFP MLPCN	CIT2 TOR yeast	MEP2-GFP yeast
N=c1c(C(=O)NCC2CCCO2)cc2c(=O)n3ccccc3nc2n1Cc1ccccc1Cl (centres undefined)	.	.	38.5[may fluoresce violet]	?	?	257.9[may fluoresce violet]
COc1ccccc1NC(=S)NCCc1c[nH]c2ccccc12	.	.	/	?	?	262[may fluoresce violet]
S=C(NCCCN1CCOCC1)NCCCN1CCOCC1	.	.	.	.	.	.
COc1ccccc1S(=O)(=O)CC(O)COc1ccccc1Cl (centres undefined)	.	.	.	.	150[may fluoresce green]	.
Cc1cc(C(=O)NNC(=O)/C=C/c2ccc(F)cc2)c(C)o1	.	.	.	.	.	.
Cc1cc(Cl)ccc1OCCCC(=O)OCC(=O)Nc1cccc(S(N)(=O)=O)c1	.	.	.	.	.	.
COc1ccc(N(CC(=O)N/N=C/c2cc(OC)ccc2OC)S(=O)(=O)c2ccccc2)cc1	.	.	.	.	.	184.6
Nc1c(Cl)ncnc1NCc1cccnc1	55	.	.	.	.	.
CN(C(=O)CSc1nc(O)cc(=O)n1-c1ccccc1F)c1ccccc1	.	.	.	.	/	.
COc1cccc(/C=C2/SC(=S)N(CCCC(=O)Nc3ccc(O)cc3)C2=O)c1	.	.	.	.	.	.
CSc1nc(N2CCN(c3ccccc3Cl)CC2)c2ccccc2n1	.	154	.	.	.	.
CN(CCNC(=O)c1ccc(CS(=O)(=O)c2ccc(Br)cc2)o1)CCc1ccccc1	.	.	.	.	.	.
CCCN1CCN(C(=O)c2oc3ccccc3c2NC(=O)COc2ccc(OC)cc2)CC1	.	.	31	.	.	.
CCOC(=O)Nc1c2ccccc2nc2ccccc12	.	.	.	.	?	207[may fluoresce violet]
Cc1ccc(C(=O)CCS(=O)(=O)c2ccc(Br)cc2)cc1	.	.	.	.	159[may fluoresce green]	.
CCC(=O)Nc1cc2c(cc1C(=O)CC)OCCO2	.	.	42.2[may fluoresce violet]	?	?	200.3[may fluoresce violet]
CN(CC(=O)Nc1ccccc1Cl)C(=O)CSc1nnc(N)s1	.	?	40[may fluoresce violet]	?	?	.
C/C(=N/NC(N)=S)c1cc2ccc(O)cc2oc1=O	.	.	20[may fluoresce violet]	?	?	?
COc1ccc(-c2cc(C(=O)N3CCN(C(c4ccccc4)c4ccccc4)CC3)no2)cc1	.	.	41[may fluoresce violet]	?	?	201[may fluoresce violet]
NC(=O)CSc1nnc(CSc2ncccn2)n1-c1ccccc1	.	.	.	.	.	.
Nc1nc(NCc2ccccc2)nc(NCc2ccccc2)c1[N+](=O)[O-]	.	.	.	.	.	.
Cc1ccc(N(CC(=O)NCc2ccccn2)S(=O)(=O)c2ccccc2)cc1C	.	.	.	.	.	.
COc1ccc(CCC(=O)Nc2ccc3c(c2)OCO3)cc1OC	.	.	.	.	.	.
CCOC(=O)C1CCN(S(=O)(=O)c2cccc(-c3cn4cc(C)ccc4n3)c2)CC1	.	.	46.3[may fluoresce violet]	?	?	373.1[may fluoresce violet]
CCN1CCCC1CNCc1cc(OC)c(OC)c(OC)c1 (centres undefined)	.	.	.	.	.	.
Cn1c(=O)c(-c2ccccc2)nn2c3ccccc3nc12	52	.	.	.	.	.
CCCCn1c(-c2csc3c2CCCC3)n[nH]c1=S	.	154	.	.	.	.
COc1ccc(-c2nnc(SCC(=O)NC(=O)Cc3ccccc3)n2C)cc1	.	.	.	.	.	.
N=c1ccn(CC(=O)c2ccc(-c3ccccc3)cc2)cc1	.	154	.	.	.	.

Screening results deposited in PubChem BioAssay by several laboratories.
